This is a sample that favours compounds with a hit; in the whole collection about 2.4% have one here.
D2 ag-1: agonists of human D2 dopamine receptor; P14416; HEK293 T-REx D2 cells, calcium flux agonist mode; activation, % at 2 µM; 340,000 tested, 0.53% active; AID 485358;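 active = activation over 3 SD above normal in the single-dose calcium agonist read, cut at about 30% in these data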
Target sequence (P14416 whole entry, looked up): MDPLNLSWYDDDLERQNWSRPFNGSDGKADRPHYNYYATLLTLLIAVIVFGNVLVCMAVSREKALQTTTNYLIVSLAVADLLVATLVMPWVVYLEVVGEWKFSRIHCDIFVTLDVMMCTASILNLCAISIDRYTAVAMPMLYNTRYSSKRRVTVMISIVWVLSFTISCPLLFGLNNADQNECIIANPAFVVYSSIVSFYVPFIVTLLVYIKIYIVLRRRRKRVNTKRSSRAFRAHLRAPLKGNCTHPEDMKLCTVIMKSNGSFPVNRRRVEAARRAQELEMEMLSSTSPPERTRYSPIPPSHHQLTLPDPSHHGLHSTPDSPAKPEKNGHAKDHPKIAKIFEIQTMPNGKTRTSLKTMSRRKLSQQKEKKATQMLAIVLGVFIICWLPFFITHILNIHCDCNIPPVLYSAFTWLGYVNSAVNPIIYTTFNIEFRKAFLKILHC
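Agonism is scored from calcium flux in a force-coupled, inducible HEK293 cell line expressing D2, read kinetically for 180 s after compound addition against dopamine controls.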
D2 ag-2: agonists of human D2 dopamine receptor (beta-arrestin); activation, % (test concentration not listed); 360,000 tested, 0.084% active; DiscoveRx PathHunter D2 beta-arrestin, luminescence, 90 min; 100% = 57 uM dopamine signal; AID 624465; P14416; in the data active = activation above about 40%; inconclusive = between about 15% and that limit
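Agonist mode: compounds alone added to overnight-plated D2 PathHunter cells for 90 min at 37 C, with 57 uM final dopamine (EC100) defining full response. Beta-arrestin recruitment detected by chemiluminescent reagent, read after 1 h at ambient temperature.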
D2 antagonist: antagonists of human D2 dopamine receptor; inhibition, % at 10 µM; 340,000 tested, 2% active; HEK293 TREx D2 cells, calcium flux, dopamine EC80; P14416; in the data active = inhibition above about 30%; inactive = below that, where a call was filed
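In this primary screen, negative modulation is detected by tracking calcium flux after an EC80 dopamine challenge in inducible HEK293 T-REx D2 cells preexposed to test compound for 180 s.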
D2 PAM-1: positive allosteric modulators of human D2 dopamine receptor; P14416; HEK293 T-REx D2, calcium flux, EC20 dopamine potentiation; potentiation, % at 10 µM; 340,000 tested, 0.34% active;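 active = potentiation over 3 SD above the plate norm, cut at about 30% in these data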
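Primary screen. Calcium kinetics in induced HEK293 T-REx D2 cells: compound pre-addition 180 s, EC20 dopamine, 180 s more.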
D2 PAM-2: potentiates the human D2 dopamine receptor allosterically; potentiation, % (concentration not given with the values); DiscoveRx D2 beta-arrestin cells, luminescence, 90 min; 100% = 57 uM dopamine signal; P14416; 360,000 tested, 0.23% active; AID 624464; in the data active = potentiation above about 50%; inconclusive = mostly about 30% to 49%
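D2 cells co-treated with compound plus 50 nM dopamine (EC20) for 90 min at 37 deg C to detect potentiation. Beta-arrestin recruitment was read as enzyme-fragment luminescence after 1 h at ambient temperature. Full response was set by 57 uM dopamine.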
Numbers stand for hits; 0 = inactive; ? = inconclusive; - = no result given; ! = not active in a repeat.

SMILES	D2 ag-1	D2 ag-2	D2 antagonist	D2 PAM-1	D2 PAM-2
COc1ccccc1N1CCN(Cc2ccc(C(=O)O)cc2)CC1	0	0	0	0	0
CN(C)S(=O)(=O)c1ccc(N2CCCC2)c(C(=O)NNC(=O)COc2ccccc2Cl)c1	0	0	0	0	0
COc1ccccc1N1CCN(c2ccc(=O)n(CC(=O)O)n2)CC1	0	-	-	0	-
COc1cc(C2CC(=O)Nc3ccc4ccccc4c32)ccc1OC(=O)C(C)C (stereo not given)	0	-	-	-	-
Cc1cccc(NC(=O)Cn2cc(S(=O)(=O)c3ccc(F)cc3)c(=O)c3cc4c(cc32)OCO4)c1	0	-	-	0	-
Cc1ccc(NC(=O)CSc2nc3[nH]c(=O)cc(O)c3s2)c(Br)c1	0	0	59	0	0
CCOc1ccc2cc(S(=O)(=O)n3ccnc3C)ccc2c1	0	0	0	37	0
O=C(O)COc1ccc2occ(C(=O)c3ccccc3)c2c1	0	0	37.5	0	0
Cc1nc2ccc(C(=O)N3CCCC(CO)(Cc4ccc(F)cc4F)C3)cc2nc1C (stereo not given)	0	0	30.1	0	0
CC(=O)N1CCc2cc(CNS(=O)(=O)c3cccs3)ccc21	0	-	-	0	-
COc1ccc(Cl)cc1NC(=S)NCCc1ccc(S(N)(=O)=O)cc1	0	0	0	0	0
COC(=O)c1c(SC)nc2ccccc2c1OCc1ccc(C)cc1	0	-	-	0	-
C/C(=N\NC(=O)c1c(C)nc2ccccn12)c1ccccc1F	0	0	31.5	0	0
CCCCNS(=O)(=O)c1ccc(NC(=O)Cc2ccc(OC)cc2)cc1	0	0	0	0	0
COc1ccc2c(c1)CCc1c-2n[nH]c1C(=O)O	0	0	31.4	0	0
O=C1C(=O)c2ccccc2C(O)=C1c1cccc([N+](=O)[O-])c1	0	0	48	0	0
COc1cccc(CN2CCN(Cc3ccc(O)c(OC)c3)CC2CCO)c1 (stereo not given)	0	0	36	0	0
Cc1ccc(C(=O)NN2C(=O)c3ccc(S(=O)(=O)c4ccc(C(=O)O)cc4)cc3C2=O)cc1	0	0	62.6	0	0
Cc1cc(C(=O)NC2CCCCC2)c2cc(F)ccc2n1	0	0	31	0	0
CCCCC1=CC2=CC(=O)C(C)(OC(=O)CC)C(=O)C2=CN1Cc1ccc(OC)cc1 (stereo not given)	0	0	31	0	0
O=C(Nc1ccc(S(=O)(=O)Nc2ccccn2)cc1)c1cccc([N+](=O)[O-])c1	0	0	39	0	0
CCOc1cc(C)ccc1OCc1nnc(SCC(=O)c2cccc([N+](=O)[O-])c2)n1CC	0	0	0	0	0
N/C(=N\OC(=O)c1ccc2c(c1)OCO2)c1cccc(Br)c1	0	?	0	0	106
CCN1C(=O)CC(Sc2ccccc2C(=O)O)C1=O (stereo not given)	0	0	0	0	0
CCOc1ccc(-c2cc(C)n3nc(C(=O)Nc4cc(Cl)ccc4O)cc3n2)cc1	0	-	-	0	-
SMILES	D2 ag-1	D2 ag-2	D2 antagonist	D2 PAM-1	D2 PAM-2
CCC1=Nc2ccc(Br)cc2C(c2ccccc2)N1CC(=O)OC (stereo not given)	0	0	0	0	0
Cc1ccc(S(=O)(=O)Nc2ccc3c(c2)CCCN3C(=O)c2cccs2)cc1	0	-	-	0	-
Cc1ccccc1-c1nc(CN(Cc2c(C)nn(C)c2C)C2CC2)c(C)o1	0	0	30.5	0	0
COc1ccc(CN2CCN(C(=O)c3cccs3)CC2)cc1Br	-	0	-	-	0
Cc1cc(=O)oc2c3c(cc(OCC(=O)NC(Cc4ccc(Cl)cc4)C(=O)O)c12)OC(C)(C)CC3 (stereo not given)	0	0	35.9	0	0
CCOC(=O)c1ccccc1NC(=O)CSc1cn(CC(=O)N2CCOCC2)c2ccccc12	0	-	-	0	-
CCN1CCN(CCCOc2ccccc2-c2ccccc2)CC1	0	0	0	0	0
CCOC(=O)c1c(C)oc2nc(C)nc(Nc3cc(C)cc(C)c3)c12	-	-	-	0	-
Cc1cccc(CS(=O)(=O)Cc2ccc(C(=O)NCc3cccnc3)o2)c1	0	0	33.4	-	0
CCCCn1c(Nc2ccccc2)nc2ccccc21	0	0	36	0	0
COc1cc(OC)cc(C(=O)O/N=C(\N)c2ccncc2)c1	0	?	0	0	111
O=C(c1ccc(F)cc1)C1CCN(C(=O)c2ccc(F)cc2)CC1	0	0	41.0	0	0
O=C1C(Cl)=C(NCCN2CCOCC2)C(=O)c2ccccc21	0	0	36.2	0	0
O=[N+]([O-])c1ccc(N/N=C/c2ccccc2O)cc1	0	0	35.8	0	0
COc1ccccc1Nc1nn2c(=O)c3ccc(C(=O)N4CCCC(C)C4)cc3nc2s1 (stereo not given)	0	0	0	37!	0
O=C(O)c1ccccc1-c1nc2ccccc2[nH]1	0	0	0	0	0
O=C(CSCc1cccc(Br)c1)N/N=C/c1ccc2c(c1)OCO2	0	0	33	0	0
CC(C)OP(=O)(OC(C)C)C(Nc1cccc(C(=O)O)c1)c1ccccc1 (stereo not given)	0	0	0	0	0
CCc1ccc(-n2c(=O)c3c(C)c(C(=O)N(C)C)sc3n(CC(=O)NCC3CCCO3)c2=O)cc1 (stereo not given)	0	0	0	0	0
CCn1cc(C(=O)OCC(=O)Nc2cccc(C(C)=O)c2)c(=O)c2ccc(C)nc21	0	-	-	0	-
CCn1cc(-c2nnnn2-c2ccc(Cl)cc2)c(=O)c2ccccc21	0	0	0	37.8	0
O=C(COCc1cc(-c2ccc3c(c2)OCO3)on1)NCc1ccccc1Cl	0	-	-	0	-
COc1ccc(S(=O)(=O)NCc2cccnc2)cc1	0	0	0	0	0
O=C(CSc1nc2nc[nH]c2c(=O)[nH]1)NC1CCCCC1	0	0	48	0	0
CCOC(=O)c1c(C)[nH]c(C(=O)Cn2nnc(-c3ccccc3Cl)n2)c1C	0	0	0	0	0
SMILES	D2 ag-1	D2 ag-2	D2 antagonist	D2 PAM-1	D2 PAM-2
COc1ccc(-c2noc(CSc3nnc(C)n3-c3ccc(OC)cc3)n2)cc1	0	-	-	0	-
O=C(NC(=O)N1CCCCCC1)c1ccc(Cl)cc1	0	0	32	0	0
NNC(=O)/C(=C\c1cccs1)NC(=O)c1ccccc1	0	0	30.8	0	0
Cc1ccc(NC2=NCC(=O)N2c2ccc3c(c2)OCCO3)c(C)c1	0	0	0	31	0
CCN(CC(=O)Nc1ccc2c(c1)OCCO2)C(=O)COc1cc(C)ccc1Cl	0	0	33	0	0
CC(=O)CC1(O)C(=O)N(Cc2ccccc2)c2ccccc21 (stereo not given)	0	0	61.4	0	0
Cc1ccc(NC(=O)c2ncoc2-c2ccco2)cc1Cl	0	-	-	0	-
CC(C)OC(=O)c1ccc(N2CCN(c3ccc(F)cc3)CC2)nc1	0	0	0	0	0
O=C(c1ccc(Br)o1)N1CC=C(c2ccccc2)CC1	-	0	-	-	0
